{"source": "paper PMC5700166", "assay_in_all_cases": "protein-binding microarray (PBM); PBM: ~300 nM protein, 6 mM HEPES pH 7.8, 80 mM KCl, 0.5 mM EDTA, 0.5 mM EGTA, 6% glycerol, 35 ng/ul poly-dIdC, 1% milk, 1 h, room temperature; Ap Aiptasia and Nv Nematostella (sea anemones) / Co Capsaspora / Aq Amphimedon (sponge) / Dm Drosophila / Hu human; RHD is the Rel homology domain; high values mean tight binding", "conditions_in_all_cases": "dsDNA, one strand shown", "key": {"[1]": {"target": "T1, GST-Nv-NF-kB (Cys allele) (Nematostella vectensis, UniProt E5G601 2-411)", "T1 sequence": "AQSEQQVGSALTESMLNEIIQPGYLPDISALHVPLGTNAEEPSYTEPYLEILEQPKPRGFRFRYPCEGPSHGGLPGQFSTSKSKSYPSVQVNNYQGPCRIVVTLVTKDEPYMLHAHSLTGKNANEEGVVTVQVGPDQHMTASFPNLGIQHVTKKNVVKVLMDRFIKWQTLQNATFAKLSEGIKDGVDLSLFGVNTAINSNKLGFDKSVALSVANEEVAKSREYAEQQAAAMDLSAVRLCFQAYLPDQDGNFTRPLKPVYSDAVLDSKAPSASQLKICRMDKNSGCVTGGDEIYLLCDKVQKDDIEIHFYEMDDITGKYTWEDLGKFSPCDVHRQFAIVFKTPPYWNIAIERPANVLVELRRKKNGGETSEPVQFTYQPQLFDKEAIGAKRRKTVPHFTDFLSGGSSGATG"}, "[2]": {"target": "T2, GST-Dm-Relish (Drosophila melanogaster, UniProt Q94527 99-473)", "T2 sequence": "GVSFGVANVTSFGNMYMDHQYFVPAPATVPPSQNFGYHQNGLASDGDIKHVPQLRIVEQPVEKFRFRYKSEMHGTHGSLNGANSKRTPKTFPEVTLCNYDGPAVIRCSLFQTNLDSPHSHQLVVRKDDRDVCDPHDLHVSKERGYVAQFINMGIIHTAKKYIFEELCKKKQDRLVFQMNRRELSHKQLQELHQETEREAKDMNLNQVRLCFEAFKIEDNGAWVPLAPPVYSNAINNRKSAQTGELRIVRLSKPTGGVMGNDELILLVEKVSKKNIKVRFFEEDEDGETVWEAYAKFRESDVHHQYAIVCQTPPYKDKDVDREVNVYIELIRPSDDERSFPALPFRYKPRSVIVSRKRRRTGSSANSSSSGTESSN"}, "[3]": {"target": "T3, GST-Aq-NF-kB (Amphimedon queenslandica, UniProt A9Y5G7 2-389)", "T3 sequence": "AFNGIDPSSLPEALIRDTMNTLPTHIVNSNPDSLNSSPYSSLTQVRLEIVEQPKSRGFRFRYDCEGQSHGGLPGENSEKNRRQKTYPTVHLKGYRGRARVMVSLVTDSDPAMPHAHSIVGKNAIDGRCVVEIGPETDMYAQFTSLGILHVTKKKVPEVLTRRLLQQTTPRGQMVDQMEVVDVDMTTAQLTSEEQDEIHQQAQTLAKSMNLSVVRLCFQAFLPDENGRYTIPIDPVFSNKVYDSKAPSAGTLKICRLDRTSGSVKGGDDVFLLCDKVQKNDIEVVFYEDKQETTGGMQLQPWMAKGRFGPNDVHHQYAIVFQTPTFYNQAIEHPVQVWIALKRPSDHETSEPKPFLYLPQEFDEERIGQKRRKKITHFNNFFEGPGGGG"}, "[4]": {"target": "T4, GST-Co-NF-kB (Capsaspora owczarzaki, UniProt F1ARL5 200-546)", "T4 sequence": "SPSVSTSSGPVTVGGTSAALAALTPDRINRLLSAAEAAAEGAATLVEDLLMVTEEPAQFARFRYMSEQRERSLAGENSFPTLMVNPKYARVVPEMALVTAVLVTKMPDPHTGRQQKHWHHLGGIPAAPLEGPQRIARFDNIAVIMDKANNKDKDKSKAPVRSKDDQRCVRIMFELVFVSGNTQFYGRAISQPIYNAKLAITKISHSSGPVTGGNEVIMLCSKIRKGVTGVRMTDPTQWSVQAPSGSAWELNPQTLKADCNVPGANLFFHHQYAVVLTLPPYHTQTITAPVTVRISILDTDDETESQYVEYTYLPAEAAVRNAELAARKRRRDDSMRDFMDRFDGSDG"}, "[5]": {"target": "T5, GST-Nv-NF-kB (Ser allele) (Nematostella vectensis, UniProt A7UNT2 2-411)", "T5 sequence": "T1 sequence with Q21R, C66S, S207N, E215Q, V217A, E225K, A268E, D399E"}}, "note": "Positions count from the first letter of the chain named."}
{"sequence": "CCGATTAACATCAGGAATTTACCTGATGTTAATCGGGTCTTGATTCGCTTGACGCTGCTG", "values": [{"measurement": "binding signal", "setting": "[1]", "result": 3.18, "unit": "z-score"}, {"measurement": "binding signal", "setting": "[2]", "result": 4.54, "unit": "z-score"}, {"measurement": "binding signal", "setting": "[3]", "result": 4.81, "unit": "z-score"}]}
{"sequence": "CCGATTAACATCAAGGACTTTCCTGATGTTAATCGGGTCTTGATTCGCTTGACGCTGCTG", "values": [{"measurement": "binding signal", "setting": "[1]", "result": 1.03, "unit": "z-score"}, {"measurement": "binding signal", "setting": "[2]", "result": 3.11, "unit": "z-score"}, {"measurement": "binding signal", "setting": "[3]", "result": 4.6, "unit": "z-score"}]}
{"sequence": "CCGATTAACATCAACTTTGGGAATGATGTTAATCGGGTCTTGATTCGCTTGACGCTGCTG", "values": [{"measurement": "binding signal", "setting": "[1]", "result": 1.04, "unit": "z-score"}, {"measurement": "binding signal", "setting": "[4]", "result": 1.7, "unit": "z-score"}, {"measurement": "binding signal", "setting": "[3]", "result": 1.56, "unit": "z-score"}]}
{"sequence": "CCGATTAACATCAGGTAATTTACTGATGTTAATCGGGTCTTGATTCGCTTGACGCTGCTG", "values": [{"measurement": "binding signal", "setting": "[1]", "result": 1.68, "unit": "z-score"}, {"measurement": "binding signal", "setting": "[4]", "result": 1.89, "unit": "z-score"}, {"measurement": "binding signal", "setting": "[2]", "result": 5.32, "unit": "z-score"}, {"measurement": "binding signal", "setting": "[3]", "result": 2.13, "unit": "z-score"}]}
{"sequence": "CCGATTAACATCAACTATCCCGCTGATGTTAATCGGGTCTTGATTCGCTTGACGCTGCTG", "values": [{"measurement": "binding signal", "setting": "[4]", "result": 1.37, "unit": "z-score"}, {"measurement": "binding signal", "setting": "[3]", "result": 1.07, "unit": "z-score"}]}
{"sequence": "CCGATTAACATCAGGAAATTTCCTGATGTTAATCGGGTCTTGATTCGCTTGACGCTGCTG", "values": [{"measurement": "binding signal", "setting": "[1]", "result": 1.72, "unit": "z-score"}, {"measurement": "binding signal", "setting": "[2]", "result": 1.75, "unit": "z-score"}, {"measurement": "binding signal", "setting": "[3]", "result": 3.27, "unit": "z-score"}]}
{"sequence": "CCGATTAACATCACTTTGGGAAATGATGTTAATCGGGTCTTGATTCGCTTGACGCTGCTG", "values": [{"measurement": "binding signal", "setting": "[1]", "result": 1.89, "unit": "z-score"}, {"measurement": "binding signal", "setting": "[4]", "result": 2.05, "unit": "z-score"}, {"measurement": "binding signal", "setting": "[3]", "result": 1.28, "unit": "z-score"}]}
{"sequence": "CCGATTAACATCACATGTGGGAATGATGTTAATCGGGTCTTGATTCGCTTGACGCTGCTG", "values": [{"measurement": "binding signal", "setting": "[1]", "result": 1.34, "unit": "z-score"}, {"measurement": "binding signal", "setting": "[4]", "result": 2.62, "unit": "z-score"}, {"measurement": "binding signal", "setting": "[3]", "result": 2.05, "unit": "z-score"}]}
{"sequence": "CCGATTAACATCAGGGATCGCCCTGATGTTAATCGGGTCTTGATTCGCTTGACGCTGCTG", "values": [{"measurement": "binding signal", "setting": "[1]", "result": 1.19, "unit": "z-score"}, {"measurement": "binding signal", "setting": "[2]", "result": 3.26, "unit": "z-score"}, {"measurement": "binding signal", "setting": "[3]", "result": 4.24, "unit": "z-score"}]}
{"sequence": "CCGATTAACATCAACGGAAATTCTGATGTTAATCGGGTCTTGATTCGCTTGACGCTGCTG", "values": [{"measurement": "binding signal", "setting": "[4]", "result": 1.34, "unit": "z-score"}, {"measurement": "binding signal", "setting": "[3]", "result": 1.24, "unit": "z-score"}]}
{"sequence": "CCGATTAACATCAGGAATGTACCTGATGTTAATCGGGTCTTGATTCGCTTGACGCTGCTG", "values": [{"measurement": "binding signal", "setting": "[1]", "result": 1.98, "unit": "z-score"}, {"measurement": "binding signal", "setting": "[2]", "result": 4.93, "unit": "z-score"}, {"measurement": "binding signal", "setting": "[3]", "result": 3.14, "unit": "z-score"}]}
{"sequence": "CCGATTAACATCACGGAAATTTATGATGTTAATCGGGTCTTGATTCGCTTGACGCTGCTG", "values": [{"measurement": "binding signal", "setting": "[4]", "result": 1.07, "unit": "z-score"}, {"measurement": "binding signal", "setting": "[2]", "result": 1.11, "unit": "z-score"}, {"measurement": "binding signal", "setting": "[3]", "result": 1.74, "unit": "z-score"}]}
{"sequence": "CCGATTAACATCATTGGGAAAAATGATGTTAATCGGGTCTTGATTCGCTTGACGCTGCTG", "values": [{"measurement": "binding signal", "setting": "[1]", "result": 2.44, "unit": "z-score"}, {"measurement": "binding signal", "setting": "[4]", "result": 3.75, "unit": "z-score"}, {"measurement": "binding signal", "setting": "[3]", "result": 1.92, "unit": "z-score"}]}
{"sequence": "CCGATTAACATCAATTGGGAAATTGATGTTAATCGGGTCTTGATTCGCTTGACGCTGCTG", "values": [{"measurement": "binding signal", "setting": "[1]", "result": 3.36, "unit": "z-score"}, {"measurement": "binding signal", "setting": "[5]", "result": 3.48, "unit": "z-score"}, {"measurement": "binding signal", "setting": "[4]", "result": 1.8, "unit": "z-score"}, {"measurement": "binding signal", "setting": "[2]", "result": 1.48, "unit": "z-score"}, {"measurement": "binding signal", "setting": "[3]", "result": 1.63, "unit": "z-score"}]}
{"sequence": "CCGATTAACATCAGGTAACTACCTGATGTTAATCGGGTCTTGATTCGCTTGACGCTGCTG", "values": [{"measurement": "binding signal", "setting": "[2]", "result": 3.08, "unit": "z-score"}, {"measurement": "binding signal", "setting": "[3]", "result": 3.17, "unit": "z-score"}]}
{"sequence": "CCGATTAACATCACGGGATGTACTGATGTTAATCGGGTCTTGATTCGCTTGACGCTGCTG", "values": [{"measurement": "binding signal", "setting": "[2]", "result": 5.98, "unit": "z-score"}, {"measurement": "binding signal", "setting": "[3]", "result": 1.26, "unit": "z-score"}]}
{"sequence": "CCGATTAACATCAGTACTTTCCATGATGTTAATCGGGTCTTGATTCGCTTGACGCTGCTG", "values": [{"measurement": "binding signal", "setting": "[2]", "result": 5.35, "unit": "z-score"}, {"measurement": "binding signal", "setting": "[3]", "result": 1.95, "unit": "z-score"}]}
{"sequence": "CCGATTAACATCAAAAAAATTTCTGATGTTAATCGGGTCTTGATTCGCTTGACGCTGCTG", "values": [{"measurement": "binding signal", "setting": "[2]", "result": 1.41, "unit": "z-score"}, {"measurement": "binding signal", "setting": "[3]", "result": 1.23, "unit": "z-score"}]}
{"sequence": "CCGATTAACATCAGGAAATTTTATGATGTTAATCGGGTCTTGATTCGCTTGACGCTGCTG", "values": [{"measurement": "binding signal", "setting": "[2]", "result": 1.46, "unit": "z-score"}, {"measurement": "binding signal", "setting": "[3]", "result": 1.85, "unit": "z-score"}]}
{"sequence": "CCGATTAACATCACGGAATTTTATGATGTTAATCGGGTCTTGATTCGCTTGACGCTGCTG", "values": [{"measurement": "binding signal", "setting": "[2]", "result": 1.2, "unit": "z-score"}, {"measurement": "binding signal", "setting": "[3]", "result": 2.25, "unit": "z-score"}]}
{"sequence": "CCGATTAACATCACGTAAATTCCTGATGTTAATCGGGTCTTGATTCGCTTGACGCTGCTG", "values": [{"measurement": "binding signal", "setting": "[2]", "result": 1.43, "unit": "z-score"}, {"measurement": "binding signal", "setting": "[3]", "result": 1.08, "unit": "z-score"}]}
{"sequence": "CCGATTAACATCATAAAATTCCATGATGTTAATCGGGTCTTGATTCGCTTGACGCTGCTG", "values": [{"measurement": "binding signal", "setting": "[2]", "result": 1.32, "unit": "z-score"}, {"measurement": "binding signal", "setting": "[3]", "result": 1.26, "unit": "z-score"}]}
{"sequence": "CCGATTAACATCACGGAAAGTCCTGATGTTAATCGGGTCTTGATTCGCTTGACGCTGCTG", "values": [{"measurement": "binding signal", "setting": "[2]", "result": 3.12, "unit": "z-score"}, {"measurement": "binding signal", "setting": "[3]", "result": 5.28, "unit": "z-score"}]}
{"sequence": "CCGATTAACATCAAAATTTCCACTGATGTTAATCGGGTCTTGATTCGCTTGACGCTGCTG", "values": [{"measurement": "binding signal", "setting": "[2]", "result": 1.61, "unit": "z-score"}, {"measurement": "binding signal", "setting": "[3]", "result": 1.15, "unit": "z-score"}]}
